Bioassay records: PubChem BioAssay, The Scripps Research Institute Molecular Screening Center
ssDAF12 agonist: S. stercoralis DAF-12 nuclear receptor activators, primary screen, cell-based, luminescence, HEK293, GRIP1 co-expression, lit1-tk-luc. HEK293 ssDAF-12/GRIP1 lit1-tk-luc reporter; % of 3 µM dafachronic acid response. activation, % at 6.8 µM. 370,000 compounds, 1% hits. AID 652126, 2013;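 active means activation above the mean over all tested compounds plus 3 SD, cut at about 0.9% in these data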
hcDAF12 agonist: H. contortus DAF-12 nuclear receptor activators, primary screen, cell-based, luminescence, HEK293, lit1-tk-luc reporter; HEK293 hcDAF-12 lit1-tk-luc reporter; 0% DMSO, 100% Δ7-dafachronic acid; activation, % at 6.8 µM; 370,000 compounds, 1.4% hits; AID 652067, 2013;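 active means activation above the mean of all tested compounds plus 3 SD, cut at about 5.5% in these data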
DAX1 inh-1: DAX1 (NR0B1) inhibitors on StAR promoter, primary screen, cell-based, luminescence, SF-1 (NR5A1), full-length DAX-1; HEK293T StAR-luciferase reporter, SF-1/DAX-1 repression relief; inhibition, % at 6.8 µM; 370,000 compounds, 1.1% hits;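 active means inhibition above the mean over all tested compounds plus 3 SD, cut at about 3.6% in these data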;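 further: higher inhibition means more luminescence from relief of DAX-1 repression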
hgDAF-12 ag: H. glycines DAF-12 receptor agonists, primary screen, cell-based, luminescence, HEK293, GAL4 fusion, UAS-luciferase. activation, % at 6.8 µM. 370,000 compounds, 1.8% hits. HEK293 GAL4-hgDAF12 UAS-luciferase reporter, agonist luminescence; normalized to butyrate control;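 active means activation above a cutoff set at the mean of all screened compounds plus 3 SD, cut at about 10% in these data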
DAX1 inh-2: DAX1 (NR0B1) inhibitors, primary screen, cell-based, HEK293, Gal4-DAX1, luciferase luminescence; Nuclear receptor subfamily 0 group B member 1 (Homo sapiens), P51843; HEK293 Gal4-DAX1 luciferase reporter; inhibition, % at 6.75 µM; 340,000 compounds, 0.99% hits;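 active means inhibition above the mean over all tested compounds plus 3 SD, cut at about 4.2% in these data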;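 further: inhibition shows as a rise in luminescence from relieved DAX1 repression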
Target sequence (P51843 207-470 limits assumed): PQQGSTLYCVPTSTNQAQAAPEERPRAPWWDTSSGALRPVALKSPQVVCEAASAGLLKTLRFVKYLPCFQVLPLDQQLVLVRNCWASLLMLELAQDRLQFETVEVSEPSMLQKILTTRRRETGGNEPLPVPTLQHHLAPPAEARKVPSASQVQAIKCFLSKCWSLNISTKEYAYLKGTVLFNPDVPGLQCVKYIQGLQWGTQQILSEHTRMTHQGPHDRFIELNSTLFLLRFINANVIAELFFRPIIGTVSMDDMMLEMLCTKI
SMARCA2 act: SMARCA2 (BRM) function activators, primary screen, cell-based, luminescence, high throughput. MG213 cells, MMTV-luciferase reporter, dexamethasone, overnight. activation, % at 9.1 µM. 370,000 compounds, 1% hits. AID 652017, 2013; in the data active means activation above about 7.8%
DAX1 inh confirm: DAX1 (NR0B1) inhibitors relieving SF-1 repression, confirmation, cell-based, luminescence, HEK293T, full-length DAX-1, SF-1 activated StAR promoter; shares compounds with DAX1 inh-1; HEK293T StAR-promoter luciferase reporter, SF-1/DAX-1 repression; inhibition, % at 6.8 µM; 2,400 compounds, 87% hits; AID 652134, 2013;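 active means inhibition above the average of every tested compound plus 3 SD, cut at about 3.8% in these data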
SF1 AF2mut Luc: StAR reporter signal changes without DAX1, counter-screen for DAX1 inhibitor project, cell-based, luminescence, AF-2 mutant SF-1, transactivation. shares compounds with DAX1 inh-1. HEK293 StAR-luciferase, SF-1 AF2 mutant. inhibition, % at 6.8 µM. 2,400 compounds, 78% hits. AID 652136, 2013;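 active means inhibition above the mean of all tested compounds plus 3 SD, cut at about 3% in these data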
SMARCA2 act conf: SMARCA2 (BRM) function activators, confirmation, cell-based, luminescence, triplicate; shares compounds with SMARCA2 act; MG213 cells, MMTV-luciferase with dexamethasone, overnight; MG213 cells expressing E1A, Rb sequestered; DMSO wells 0%, reference activator 100%; activation, % at 9.1 µM; 3,500 compounds, 30% hits;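 active means activation above its plate's cutoff, the mean activation of tested wells plus 3 SD, cut at about 7.9% in these data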
VP16 Luc act: GAL4-VP16 luciferase reporter activation, counter-screen for SMARCA2 (BRM) activator project, cell-based, pG5luc, luminescence, high throughput. shares compounds with SMARCA2 act. HEK293 GAL4-VP16 pG5luc reporter; scaled: DMSO wells 0%, SAHA wells 100%. activation, % at 9.1 µM. 3,500 compounds, 41% hits;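 active means activation above the solvent-only control well mean plus 3 SD, averaged across control plates, cut at about 5.2% in these data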
LXR ag: LXR agonists, Gal4 luciferase reporter, confirmation, counter-screen for hcDAF-12 agonist project, cell-based, luminescence, HEK293, H. contortus campaign; AID 743027, 2013; 3,400 tested, under 10 active; shares compounds with hcDAF12 agonist; activation, % at 6.8 µM; HEK293 Gal4-LXR tk-luc reporter, 24 h; normalized: DMSO 0%, positive control 100%;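 active means mean percent activation of the reporter above a cutoff set as the average over tested compounds plus their standard deviation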
hcDAF12 ag: H. contortus DAF-12 receptor agonists, confirmation, cell-based, luminescence, HEK293, lit1-tk-luc, triplicate. 3,400 compounds, 61% hits. activation, % at 6.8 µM. shares compounds with hcDAF12 agonist. HEK293 hcDAF-12 lit1-tk-luc reporter; % of Δ7-dafachronic acid response. AID 743032, 2013;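 active means mean activation across triplicate tests above the threshold derived from the earlier primary screen, cut at about 5.5% in these data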
hgDAF12 conf: H. glycines DAF-12 receptor agonists, confirmation, cell-based, luminescence, HEK293, GAL4-LBD fusion. shares compounds with hgDAF-12 ag. HEK293 GAL4-hgDAF12 luciferase reporter, agonist mode; percent of butyrate response. activation, % at 6.8 µM. 3,300 compounds, 80% hits;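 active means mean activation over triplicate wells above the hit cutoff derived from the earlier primary screen, cut at about 11% in these data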
LXR ag 2: LXR agonists, Gal4 luciferase reporter, confirmation, counter-screen for hgDAF-12 agonist project, cell-based, luminescence, HEK293, H. glycines campaign | AID 743051, 2013 | shares compounds with hgDAF-12 ag | 3,300 tested, under 10 active | 24 h | activation, % at 6.8 µM;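 active means mean activation of the triplicate above a set limit carried over from the primary screen, none filed active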
Numbers stand for hits. A selection: hits, their analogues and other compounds. The true share with any hit is near 4.8%.

O=C(NC1=NCCS1)c1cccc(OC(F)F)c1 was read as ssDAF12 agonist inactive, hcDAF12 agonist inactive, DAX1 inh-1 5.0, hgDAF-12 ag 16.0, DAX1 inh-2 4.8, SMARCA2 act inactive, DAX1 inh confirm 13.8, SF1 AF2mut Luc 9.6, hgDAF12 conf 14.1 and LXR ag 2 inactive.
`Cc1nc(-c2ccccc2)sc1-c1ccnn1C` gave ssDAF12 agonist inactive, hcDAF12 agonist 8.8, DAX1 inh-1 6.2, hgDAF-12 ag 16, DAX1 inh-2 inactive, SMARCA2 act inactive, DAX1 inh confirm 15, SF1 AF2mut Luc 7.9, LXR ag inactive, hcDAF12 ag 5.8, hgDAF12 conf 18 and LXR ag 2 inactive.
For O=C1c2ccccc2S(=O)(=O)N1CC1CC(c2ccc(Cl)cc2)=NO1 (configuration not stated) the results were ssDAF12 agonist inactive, hcDAF12 agonist 6.7, DAX1 inh-1 4.8, hgDAF-12 ag 15.2, DAX1 inh-2 inactive, SMARCA2 act inactive, DAX1 inh confirm 14.1, SF1 AF2mut Luc 7.5, LXR ag inactive, hcDAF12 ag inactive, hgDAF12 conf 13.8 and LXR ag 2 inactive.
Screening CCn1c(SCc2nc3ccccc3[nH]2)nnc1-c1ccccc1OC returned ssDAF12 agonist inactive, hcDAF12 agonist inactive, DAX1 inh-1 inactive, hgDAF-12 ag inactive, DAX1 inh-2 inactive and SMARCA2 act inactive.
For COc1ccc2sc(NCc3ccccc3)nc2c1 the results were ssDAF12 agonist inactive, hcDAF12 agonist 7.1, DAX1 inh-1 6.5, hgDAF-12 ag inactive, DAX1 inh-2 inactive, SMARCA2 act inactive, DAX1 inh confirm 7.1, SF1 AF2mut Luc 6.6, LXR ag inactive and hcDAF12 ag inactive.
Cc1ccc(C2=NC3(CCCCCC3)NC2=S)cc1 was read as ssDAF12 agonist inactive, hcDAF12 agonist inactive, DAX1 inh-1 inactive, hgDAF-12 ag inactive, DAX1 inh-2 inactive and SMARCA2 act inactive.
Screening CC(C)(C)NC(=O)Nc1cccc(Cl)c1Cl returned ssDAF12 agonist inactive, hcDAF12 agonist inactive, DAX1 inh-1 inactive, hgDAF-12 ag inactive, DAX1 inh-2 inactive and SMARCA2 act inactive.
O=C1C2C3CC(C2C(=O)N1c1cccc(Cl)c1)[C@H](O)C3O (some centres not stated) was read as ssDAF12 agonist inactive, hcDAF12 agonist inactive, DAX1 inh-1 inactive, hgDAF-12 ag inactive, DAX1 inh-2 inactive and SMARCA2 act inactive.
`COc1ccc(-c2nc3n(c2C)CCC3)cc1` gave ssDAF12 agonist inactive, hcDAF12 agonist inactive, DAX1 inh-1 inactive, hgDAF-12 ag inactive, DAX1 inh-2 inactive and SMARCA2 act inactive.
Screening N/C(=N\OC(=O)c1ccc2ccccc2c1)c1ccccc1Cl returned ssDAF12 agonist inactive, hcDAF12 agonist inactive, DAX1 inh-1 8.8, hgDAF-12 ag 13.8, DAX1 inh-2 inactive, SMARCA2 act inactive, DAX1 inh confirm inactive, SF1 AF2mut Luc 3.5, hgDAF12 conf 12.8 and LXR ag 2 inactive.
Screening Cc1ccc2nc(C3CCCCC3)c(Cc3ccccc3C(F)(F)F)n2c1 returned ssDAF12 agonist inactive, hcDAF12 agonist inactive, DAX1 inh-1 inactive, hgDAF-12 ag inactive and SMARCA2 act inactive.
Screening O=C(Nc1ccccc1)Nc1ccc2c(c1)CCC2 returned ssDAF12 agonist inactive, hcDAF12 agonist inactive, DAX1 inh-1 10.2, hgDAF-12 ag 16.3, DAX1 inh-2 inactive, SMARCA2 act inactive, DAX1 inh confirm 7.5, SF1 AF2mut Luc 5.0, hgDAF12 conf 15.2 and LXR ag 2 inactive.
